Assay outcomes: PubChem BioAssay, National Center for Advancing Translational Sciences (NCATS)
Many of the other results were omitted from the sample, so hits are more common in it than they were.
KDM5B inhibitor – Primary screen for KDM5B Histone Demethylases FDH-coupled qHTS. Potency, µM (titrated, usually from 57.7 µM), hits mostly inhibitors. KDM5B demethylase, FDH-coupled NADH fluorescence (FDH is formaldehyde dehydrogenase). Lysine-specific demethylase 5B (Homo sapiens), Q9UGL1. 220,000 compounds, 2.6% hits. AID 1347165, 2019; active = well fitted inhibition curve with a large enough effect; also: nearly all actives have a fitted effect of over 70% in size
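Measured: NADH fluorescence change, 30 min, RT. System: KDM5BΔAP 200 nM final, H3K4me3 peptide, α-KG, Fe(II), ascorbate, NAD⁺ plus FDH, pH 7.5 HEPES. Compounds: titrated, 10 min pre-incubation with enzyme.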
Hits are given with their value.

What do the screens show for `CC(C)N(CCNC(=O)c1n[nH]c(=O)c2ccccc12)C(C)C`?
KDM5B inhibitor: inactive

What do the screens show for `Clc1ccccc1C1Cn2nnc(-c3noc(COc4ccccc4)n3)c2CO1` (stereo not given)?
KDM5B inhibitor: inactive

What do the screens show for `CCCCNC(=O)CC(c1cccc2c1OCO2)c1c[nH]c2c(CC)cccc12` (stereo not given)?
KDM5B inhibitor: inactive

How did COc1ccc2[nH]c3c(c2c1)CCNC31CCN(C(=O)c2ccncc2)CC1 do in these assays?
KDM5B inhibitor: inactive

Results for Cn1nccc1-c1ccc2ncn(-c3ccccc3)c(=O)c2n1 ?
KDM5B inhibitor: 32µM

Results for O=c1c2ccc(Cl)cc2ncn1Cc1ncc(-c2ccccc2)o1 ?
KDM5B inhibitor: inactive

How did O=C1CO[C@H]2CN(c3nccc(C(F)(F)F)n3)C[C@H]2N1Cc1ccc(F)cc1 do in these assays?
KDM5B inhibitor: inactive

What do the screens show for `CCCc1cc(CN(C)c2nc(CCN)nc3sc(C)c(C)c23)[nH]n1`?
KDM5B inhibitor: 22µM

How did Cc1ccc(-c2cc(C(=O)Nc3nccs3)c3ccccc3n2)cc1 do in these assays?
KDM5B inhibitor: inactive

How did Cc1ccc(-c2nc(C3CC(=O)N(c4ccc(Cl)cc4)C3)no2)c(C)c1 (stereo not given) do in these assays?
KDM5B inhibitor: inactive

Results for Cc1ccc(Nc2nc(CSc3nnc4n3CCCCC4)cs2)cc1 ?
KDM5B inhibitor: inactive

Results for CC(C)C(C)NC(=O)c1ccccc1Br (stereo not given) ?
KDM5B inhibitor: inactive

How did O=C(NCc1cc2n(n1)CCNC2)C1CCCN(c2ccccn2)C1 (stereo not given) do in these assays?
KDM5B inhibitor: 32µM

How did CCCN(CCC)CCNC(=O)Cn1c(C)c(C(=O)OCC)c(C)c1-c1ccccc1 do in these assays?
KDM5B inhibitor: inactive

Results for CC(C)N(C)C(=O)c1cc(-c2cnc(C(C)(C)C)nc2)nc2cc(F)ccc12 ?
KDM5B inhibitor: inactive

What do the screens show for `Cc1ccc(-c2cc3c(=O)n(CCNC(=O)c4nn(C)c5ccccc45)ccn3n2)c(C)c1`?
KDM5B inhibitor: 28.2µM

Results for CCOC(=O)C1CCC(CNC(=O)N2CCCC2c2ccc(OC)cc2)CC1 (stereo not given) ?
KDM5B inhibitor: inactive

Results for O=C(NCc1ccc(-n2cccn2)cc1)c1ccc(F)cc1Br ?
KDM5B inhibitor: inactive

What do the screens show for `COc1ccc(OC)c(C(=O)c2oc3ccc(NC(=O)C(C)(C)C)cc3c2C)c1`?
KDM5B inhibitor: inactive

Results for Cc1ncsc1CN1CCC2(CC1)CN(C1CCC1)CC2CO (stereo not given) ?
KDM5B inhibitor: inactive

Results for COc1ccc(Br)cc1CSc1nnc(C)n1C1CC1 ?
KDM5B inhibitor: inactive

How did CCC(C(=O)NCc1ccc(C(=O)OC)cc1)c1ccccc1 (stereo not given) do in these assays?
KDM5B inhibitor: inactive

Results for CN(C)c1nccnc1OC1CCN(S(=O)(=O)c2ccccc2)C1 (stereo not given) ?
KDM5B inhibitor: inactive

What do the screens show for `O=C(Nc1ccc(CC(=O)N2CCOCC2)cc1)c1cc(F)cc(F)c1`?
KDM5B inhibitor: inactive

How did O=C(Nc1ccc([C@H]2OCC(=O)N(Cc3ccc(F)cc3)[C@@H]2CO)cc1)C1CC1 do in these assays?
KDM5B inhibitor: inactive

What do the screens show for `CNC(=O)CNC(=O)c1ccc2[nH]c(C)c(C)c2c1`?
KDM5B inhibitor: inactive

Results for CC1=C[C@@H](CN2CCOCC2)[C@H](C(C)C)C[C@H]1Cc1nnc(-c2ccc(N(C)C)cc2)o1 ?
KDM5B inhibitor: 35µM

How did O=C(CCCC(=O)N1CCN(C(=O)c2cc3ccccc3[nH]2)CC1)N1CCCCC1 do in these assays?
KDM5B inhibitor: inactive

Results for COc1ccccc1CCC(=O)N1C[C@@H](CO)[C@H](c2ccncc2)C1 ?
KDM5B inhibitor: inactive

How did CN(CCc1ccccc1)CC[C@@H]1CC[C@H](O)[C@@H](C(=O)NC2CCCCC2)O1 do in these assays?
KDM5B inhibitor: inactive

Results for COc1ccc(NC(=O)c2ccccc2NS(=O)(=O)c2ccc3c(c2)OCCCO3)cc1 ?
KDM5B inhibitor: inactive

How did COc1ccc(NC(=O)c2cc3n(n2)CC(c2ccc4c(c2)OCO4)OC3)cc1OC (stereo not given) do in these assays?
KDM5B inhibitor: inactive

Results for Cc1nnc(-c2cc(-c3ccc(N4CCOCC4)cc3)ccn2)n1C1CCCCC1 ?
KDM5B inhibitor: 32µM

What do the screens show for `COc1ccc(C(=O)N2CC[C@H](CO)[C@H](NC(=O)C3CC3)C2)cn1`?
KDM5B inhibitor: inactive

How did COCCOc1cc(-c2noc([C@@H]3CCCN3Cc3ccncc3)n2)ccn1 do in these assays?
KDM5B inhibitor: 35µM

Results for CCN(CC)CCNC(=O)CCc1cc2cc(OC)ccc2[nH]c1=O ?
KDM5B inhibitor: 28µM

Results for COC(=O)C(NC(=O)N1CCCCCCn2c(nnc2-c2ccc(F)cc2)CC1)C(C)C (stereo not given) ?
KDM5B inhibitor: inactive

Results for CC(=O)C1C(=O)CC(C)(O)C(C(C)=O)C1c1ccc(Cl)cc1 (stereo not given) ?
KDM5B inhibitor: inactive

What do the screens show for `O=C(Nc1ccc(C(=O)N2CCCCC2)cc1)Nc1cccc(Cl)c1`?
KDM5B inhibitor: inactive

How did COC(=O)c1cnc(Nc2cccc(C(F)(F)F)c2)c([N+](=O)[O-])c1 do in these assays?
KDM5B inhibitor: inactive

How did C[S+](=O)([O-])N1CCC(Cn2ccc3c(N4CCOCC4)nc(-c4cccc5[nH]ncc45)cc32)CC1 do in these assays?
KDM5B inhibitor: 12.6µM

Results for COc1ccccc1CNC(=O)c1ccc(CN2C(=O)NC3(CCOCC3)C2=O)cc1 ?
KDM5B inhibitor: inactive

Results for CCc1noc(-c2cn(C3CCN(C(=O)c4ccc5c(c4)OCO5)C3)nn2)n1 (stereo not given) ?
KDM5B inhibitor: inactive

Results for Cc1nc(NC(=O)C2c3ccccc3C(=O)N(C3CCCC3)C23CCCC3)sc1C (stereo not given) ?
KDM5B inhibitor: 22µM

What do the screens show for `O=C(O)CCN1CCNCC1`?
KDM5B inhibitor: inactive

Results for CCn1ccc2c(CN3CCC4(CCCN(CCOC)C4=O)C3)cccc21 (stereo not given) ?
KDM5B inhibitor: 28µM

How did CC1(C(=O)NCc2cccnc2)CN(Cc2ccccc2)Cc2ccc(N3CCOCC3)nc21 (stereo not given) do in these assays?
KDM5B inhibitor: 25.1µM

How did CCc1ccc(CNC(C)(C)CO)cc1 do in these assays?
KDM5B inhibitor: inactive

What do the screens show for `O=C(CSc1ccccn1)c1ccc(C2CC2(Cl)Cl)cc1` (stereo not given)?
KDM5B inhibitor: inactive

Results for CCOC(=O)c1c(C)[nH]c(C(=O)Cn2nnc(-c3ccc(C)cc3)n2)c1C ?
KDM5B inhibitor: inactive

How did N#CC1CCN(C(=O)C2CN(c3ccccc3)C(=O)N2)CC1 (stereo not given) do in these assays?
KDM5B inhibitor: inactive

How did CC(C)CC(=O)NCc1cccs1 do in these assays?
KDM5B inhibitor: inactive

Results for CNC(=O)[C@@H]1CN(C(=O)c2nccc3ccccc23)C[C@H]1COC ?
KDM5B inhibitor: inactive

What do the screens show for `CCN(CC)Cc1nnc2cc(-c3nc(-c4ccccc4)no3)ccn12`?
KDM5B inhibitor: 20µM

How did Cc1cc(-c2ccnc(-c3nnc(C)n3CCN3CCOCC3)c2)ccn1 do in these assays?
KDM5B inhibitor: inactive

Results for O=C(NC1CC1)C1c2ccccc2C(=O)N(C2CCCCC2)C12CCCCC2 (stereo not given) ?
KDM5B inhibitor: inactive

What do the screens show for `C=CCN(Cc1nc(-c2ccccc2)no1)Cc1nccn1C`?
KDM5B inhibitor: inactive

Results for CC1CCN(C(=O)c2cn3ccnc(-c4ccc(F)cc4)c3n2)CC1 ?
KDM5B inhibitor: inactive
